The text below walks through data of PubChem BioAssay (Tox21).

SMILES strings stand for the structures. Several values for one entry are separate records, joined by “and”; a condition that tells them apart may be missing. Equal entries are not always repeated. Results filed as inconclusive are left out. A structure can be active in one record and inactive in another. Activity calls are given as the source filed them. Unless noted, calls come from the whole dose curve; as a rule, active = well fitted curve in the direction sought with a large enough effect in the repeat runs; inconclusive = weak or mixed curves; inactive = no such curve, though single readings can be large; an effect the other way counts as inactive or inconclusive.

Test [1] in a line: qHTS assay to identify small molecule agonists of the progesterone receptor (PR) signaling pathway - cell viability counter screen (AID 1346799; calls by dose curve; note: nearly all actives have a fitted effect of over 45% in size; note: potency is the fitted concentration of half-maximal effect). In outline: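 Cytotoxicity measured by CellTiter-Glo luminescence (30 min, RT) in the same wells as the PR beta-lactamase agonist read. Those HEK293T cells had 16 h compound treatment at 37 C in 2% charcoal-stripped FBS medium.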
A general note: In qHTS, concentration-response curves come from the screen itself.

Test [2] is described as follows: qHTS assay to identify small molecule antagonists of the TGF-beta/Smad signaling pathway - cell viability counter screen (AID 1346824). Note: % is set by controls: 0 for no effect and ±100 for the full control effect; nearly all actives have a fitted effect of over 50% in size. In outline:
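SBE-bla HEK 293T cells, incubated overnight, then compound plus 0.25 ng/mL TGF-beta1 (stock added) for 5 hr at 37 C. Viability was read in the same wells by CellTiter-Glo luminescence after 30 min at room temperature.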

Test [3] is described as follows: qHTS assay to identify small molecule agonists of the TGF-beta/Smad signaling pathway - cell viability counter screen (AID 1346829). Note: top concentration of the series differs between compounds; % is set by controls: 0 for no effect and ±100 for the full control effect; nearly all actives have a fitted effect of over 45% in size. In outline:
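Tox21 qHTS format: SBE-bla HEK 293T cells treated with DMSO-dissolved compounds for 5 hr; CellTiter-Glo luminescence after 30 min at room temperature.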

The target in test [4] is Thyrotropin-releasing hormone receptor (Homo sapiens) (UniProt P34981). The test is described as follows: qHTS assay to identify small molecule antagonists of the thyrotropin-releasing hormone receptor (TRHR) signaling pathway (AID 1346877; active = well fitted inhibition curve with a large enough effect in the repeat runs, not every such curve was filed as active; note: potency is the fitted concentration of half-maximal effect). In outline: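 Antagonism is measured as suppression of the calcium response to 1 nM TRH in TRHR-HEK293 cells that have been dye-loaded for 2 h at 37 °C after overnight plating. Each compound is tested at 15 concentrations in triplicate.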

For test [5] the target is unchanged. The test is described as follows: qHTS assay to identify small molecule agonists of the thyrotropin-releasing hormone receptor (TRHR) signaling pathway (AID 1346891; calls by dose curve; note: potency is the fitted concentration of half-maximal effect; for activation: series mostly up to about 58 µM; % is set by controls: 0 for no effect and ±100 for the full control effect). In outline:
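Agonist-mode intracellular calcium readout: kinetic fluorescence over 3 min at 1 s intervals after compound addition to TRHR-HEK293 cells (18 h seeded, 2 h dye-loaded at 37 C). Fifteen concentrations, triplicates.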

A short description of test [6]: Human pregnane X receptor (PXR) small molecule agonists, qHTS cell viability counter screen (AID 1346977). Note: nearly all actives have a fitted effect of over 50% in size. Note: potency is the fitted concentration of half-maximal effect. In outline: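 Same-well viability read: CellTiter-Fluor added after 23 hr compound exposure, fluorescence measured 1 hr later. Cells were PXR-Luc HepG2 seeded at 2,000/well in 5% charcoal-stripped FBS medium, rested 5 hr before dosing at 37 C.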
Test [7] in a line: Caspase-3/7 induction in HepG2 cells by small molecules, qHTS assay (AID 1346978). Note: % is set by controls: 0 for no effect and ±100 for the full control effect; nearly all actives have a fitted effect of over 15% in size. In outline: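 Wild-type HepG2 cells, 2,000/well, settled 5 hr at 37 C and 5% CO2, then compound-treated for 17 hr; caspase-3/7 activity read by luminescent Caspase-Glo 3/7 after 30 min at room temperature.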
A short description of test [8]: Caspase-3/7 induction in CHO-K1 cells by small molecules, qHTS cell viability counter screen (AID 1346979). Note: % is set by controls: 0 for no effect and ±100 for the full control effect; nearly all actives have a fitted effect of over 35% in size. In outline: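 Cytotoxicity counter screen: CellTiter-Fluor added to compound-treated wild-type CHO-K1 cells at 16 h (37C, 5% CO2), fluorescence measured 1 h later; same wells as caspase-3/7 measurement.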
Test [9] is described as follows: Caspase-3/7 induction in CHO-K1 cells by small molecules, qHTS assay (AID 1346980). Note: % is set by controls: 0 for no effect and ±100 for the full control effect; nearly all actives have a fitted effect of over 15% in size. In outline: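 Wild-type CHO-K1 cells exposed to compounds for 17hr at 37 C, 5% CO2. Caspase-3/7 activity then measured by Caspase-Glo 3/7 luminescence after 30min at room temperature.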
Test [10] can be described thus: Caspase-3/7 induction in HepG2 cells by small molecules, qHTS cell viability counter screen (AID 1346981). Note: series mostly up to about 92 µM; % is set by controls: 0 for no effect and ±100 for the full control effect; nearly all actives have a fitted effect of over 30% in size. In outline:
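Cell viability is measured as a cytotoxicity counter screen alongside the Caspase-Glo 3/7 readout in identical wells. Wild-type HepG2 cells are treated with test compounds for 16 hr at 37 C before CellTiter-Fluor addition and a 1-hr incubation.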

The target in test [11] is Nuclear receptor subfamily 1 group I member 2 (Homo sapiens) (UniProt O75469). The test is described as follows: Human pregnane X receptor (PXR) small molecule agonists, qHTS assay (AID 1346982). For activation: % is set by controls: 0 for no effect and ±100 for the full control effect. Note: nearly all actives have a fitted effect of over 35% in size. Note: potency is the fitted concentration of half-maximal effect. In outline:
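Cells: HepG2 stably carrying PXR-Luc. Medium held 5% charcoal-stripped FBS. Compounds in DMSO added after 5 hr plating, incubated 24 hr, then luminescence quantified with ONE-Glo.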

Test [12] deals with Cytochrome P450 2D6 (Homo sapiens) (UniProt P10635). The test is described as follows: Cytochrome P450 Family 2 Subfamily D Member 6 (CYP2D6) small molecule antagonists: luciferase reporter qHTS assay (AID 1671196). Note: nearly all actives have a fitted effect of over 50% in size. Note: potency is the fitted concentration of half-maximal effect. In outline: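 Enzyme and proluciferin substrate were first combined with test chemical for 10 min at room temperature. Adding NADPH regeneration solution started a 1 h reaction, stopped with luciferin detection reagent and read by luminescence 20 min later.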
(Reporter assays use an easily measured gene product as a stand-in for the process of interest.)

Test [13] addresses Cytochrome P450 2C19 (Homo sapiens) (UniProt P33261). The test is described as follows: Cytochrome P450 Family 2 Subfamily C Member 19 (CYP2C19) small molecule antagonists: luciferase reporter qHTS assay (AID 1671197). Note: nearly all actives have a fitted effect of over 65% in size. Note: potency is the fitted concentration of half-maximal effect. In outline: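 Relative luminescence units recorded 20 min after the detection reagent stopped a 1 h, 37C CYP2C19 reaction on proluciferin substrate, which was started by NADPH regeneration following 10 min room-temperature compound preincubation; ketoconazole positive control.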

Test [14] has as its target Cytochrome P450 2C9 (Homo sapiens) (UniProt P11712). The test is described as follows: Cytochrome P450 Family 2 Subfamily C Member 9 (CYP2C9) small molecule antagonists: luciferase reporter qHTS assay (AID 1671198). Note: nearly all actives have a fitted effect of over 50% in size. Note: potency is the fitted concentration of half-maximal effect. In outline: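 P450-Glo proluciferin substrate with CYP2C9 enzyme; 10 min RT preincubation, then NADPH regeneration 1 h at 37C; luciferin detection reagent 20 min RT, luminescence in relative luminescence units.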

The target of test [15] is Nuclear receptor subfamily 1 group I member 2 (Rattus norvegicus) (UniProt Q9R1A7). The test is described as follows: Rat pregnane X receptor (rPXR) activation by small molecules, qHTS assay (AID 1346983). Note: % is set by controls: 0 for no effect and ±100 for the full control effect; nearly all actives have a fitted effect of over 20% in size. To be noted: rPXR luciferase reporter cells, One-Glo luminescence, 24 h; stronger effect = higher value. In outline:
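Cell-based rPXR activation assay: rPXR cells, 2,000 per well, rested 5hr at 37 C, then exposed to compounds in DMSO for 24 hr at 37 C. Luciferase activity read by One-Glo luminescence after 30 min at room temperature.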

The target in test [16] is Nuclear receptor subfamily 1 group I member 2 (Homo sapiens) (UniProt O75469). The test is described as follows: CYP3A4 induction through human pregnane X receptor (PXR) by small molecules, qHTS assay (AID 1346984). Note: potency is the fitted concentration of half-maximal effect; nearly all actives have a fitted effect of over 40% in size. In outline:
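Quantitative HTS in DPX-2 cells, i.e. HepG2 transfected with PXR response element and CYP3A4-promoter luciferase. Compounds in DMSO incubated 24hr at 37C; then P450-Glo CYP3A4 substrate, 3uM final, 3hr; One-Glo luminescence.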

Test [17] can be described thus: qHTS assay to identify small molecule agonists of the TGF-beta/Smad signaling pathway (AID 1346859; active = well fitted activation curve with a large enough effect in the signal ratio in the repeat runs, not every such curve was filed as active; the % refers to the signal ratio; note: series mostly up to about 77 µM; % is set by controls: 0 for no effect and ±100 for the full control effect). In outline: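 Fluorescence (ex 405 nm; em 460 and 530 nm) was read 2 h after LiveBLAzer FRET substrate at RT. The preceding compound treatment of overnight-plated SBE-bla HEK293T cells lasted 5 h at 37 C.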
Test [18] in a line: qHTS assay to identify small molecule antagonists of the progesterone receptor (PR) signaling pathway - cell viability counter screen (AID 1346798). In outline: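 Cytotoxicity read as CellTiter-Glo luminescence (30 min, room temperature) in the same wells as the beta-lactamase readout. HEK293T PR-UAS-bla cells in charcoal-stripped 2% FBS received compound and R5020, then 16 h at 37C, 5% CO2.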

Chain of Cytochrome P450 2D6 (Homo sapiens) (P10635 whole entry, looked up): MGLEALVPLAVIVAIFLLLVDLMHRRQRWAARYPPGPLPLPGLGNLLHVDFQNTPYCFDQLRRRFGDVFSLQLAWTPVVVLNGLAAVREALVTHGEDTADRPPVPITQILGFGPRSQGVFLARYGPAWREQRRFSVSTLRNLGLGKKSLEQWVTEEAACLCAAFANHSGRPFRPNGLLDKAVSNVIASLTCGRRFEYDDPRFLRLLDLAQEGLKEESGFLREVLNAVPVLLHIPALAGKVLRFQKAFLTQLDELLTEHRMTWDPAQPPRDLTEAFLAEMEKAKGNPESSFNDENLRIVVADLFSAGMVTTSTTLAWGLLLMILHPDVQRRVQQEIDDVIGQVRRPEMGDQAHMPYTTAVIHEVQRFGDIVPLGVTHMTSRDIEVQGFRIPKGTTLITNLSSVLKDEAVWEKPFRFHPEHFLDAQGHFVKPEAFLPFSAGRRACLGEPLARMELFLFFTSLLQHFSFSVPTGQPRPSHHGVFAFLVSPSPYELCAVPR
Chain of Cytochrome P450 2C9 (Homo sapiens) (P11712 whole entry, looked up): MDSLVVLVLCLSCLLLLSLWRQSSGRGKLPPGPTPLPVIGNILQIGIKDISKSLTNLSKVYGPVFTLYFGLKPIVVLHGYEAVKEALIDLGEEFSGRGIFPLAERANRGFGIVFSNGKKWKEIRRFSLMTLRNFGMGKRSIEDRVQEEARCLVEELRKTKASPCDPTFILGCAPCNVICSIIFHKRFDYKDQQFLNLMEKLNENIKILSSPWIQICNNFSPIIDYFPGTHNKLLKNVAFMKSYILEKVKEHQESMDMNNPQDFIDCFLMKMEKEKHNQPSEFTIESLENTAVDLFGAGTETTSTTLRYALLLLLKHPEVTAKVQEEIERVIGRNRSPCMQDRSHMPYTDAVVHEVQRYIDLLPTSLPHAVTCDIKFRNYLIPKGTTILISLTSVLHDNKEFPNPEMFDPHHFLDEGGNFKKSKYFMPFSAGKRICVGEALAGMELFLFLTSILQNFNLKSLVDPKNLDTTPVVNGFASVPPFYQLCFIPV
Chain of Cytochrome P450 2C19 (Homo sapiens) (P33261 whole entry, looked up): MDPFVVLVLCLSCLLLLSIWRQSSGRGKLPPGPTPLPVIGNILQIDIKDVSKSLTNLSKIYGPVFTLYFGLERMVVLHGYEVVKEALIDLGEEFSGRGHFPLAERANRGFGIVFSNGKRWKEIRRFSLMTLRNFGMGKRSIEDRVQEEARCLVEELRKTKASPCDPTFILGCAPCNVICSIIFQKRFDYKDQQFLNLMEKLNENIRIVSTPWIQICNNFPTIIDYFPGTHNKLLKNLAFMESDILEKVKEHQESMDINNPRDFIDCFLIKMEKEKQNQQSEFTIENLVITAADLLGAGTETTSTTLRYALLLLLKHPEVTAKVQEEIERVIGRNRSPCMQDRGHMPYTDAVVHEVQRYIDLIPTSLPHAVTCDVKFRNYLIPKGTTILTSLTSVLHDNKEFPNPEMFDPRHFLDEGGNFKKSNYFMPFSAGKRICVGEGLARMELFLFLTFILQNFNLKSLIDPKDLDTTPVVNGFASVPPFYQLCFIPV
Chain of Nuclear receptor subfamily 1 group I member 2 (Homo sapiens) (O75469 whole entry, looked up): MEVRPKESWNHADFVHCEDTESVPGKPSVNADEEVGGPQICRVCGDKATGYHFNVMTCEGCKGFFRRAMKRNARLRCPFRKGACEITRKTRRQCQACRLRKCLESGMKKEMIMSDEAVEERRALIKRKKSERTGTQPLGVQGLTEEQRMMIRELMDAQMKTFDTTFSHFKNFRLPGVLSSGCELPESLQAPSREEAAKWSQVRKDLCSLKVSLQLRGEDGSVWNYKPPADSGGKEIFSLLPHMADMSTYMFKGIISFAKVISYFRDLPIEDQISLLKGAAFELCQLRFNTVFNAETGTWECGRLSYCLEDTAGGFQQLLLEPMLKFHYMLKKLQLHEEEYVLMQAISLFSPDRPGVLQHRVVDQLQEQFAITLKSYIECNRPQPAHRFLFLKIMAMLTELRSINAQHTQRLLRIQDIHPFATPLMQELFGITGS
Chain of Thyrotropin-releasing hormone receptor (Homo sapiens) (P34981 whole entry, looked up): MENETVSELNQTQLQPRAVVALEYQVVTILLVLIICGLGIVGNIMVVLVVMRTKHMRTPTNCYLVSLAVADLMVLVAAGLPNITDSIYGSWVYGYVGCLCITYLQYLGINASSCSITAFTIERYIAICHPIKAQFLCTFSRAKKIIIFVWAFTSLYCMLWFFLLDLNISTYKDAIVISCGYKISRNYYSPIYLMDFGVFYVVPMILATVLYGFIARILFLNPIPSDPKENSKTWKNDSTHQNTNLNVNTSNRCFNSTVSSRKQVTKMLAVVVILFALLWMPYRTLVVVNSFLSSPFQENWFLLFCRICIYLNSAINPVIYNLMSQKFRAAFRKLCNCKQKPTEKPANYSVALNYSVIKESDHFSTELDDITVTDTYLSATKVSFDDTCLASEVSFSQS
Chain of Nuclear receptor subfamily 1 group I member 2 (Rattus norvegicus) (Q9R1A7 whole entry, looked up): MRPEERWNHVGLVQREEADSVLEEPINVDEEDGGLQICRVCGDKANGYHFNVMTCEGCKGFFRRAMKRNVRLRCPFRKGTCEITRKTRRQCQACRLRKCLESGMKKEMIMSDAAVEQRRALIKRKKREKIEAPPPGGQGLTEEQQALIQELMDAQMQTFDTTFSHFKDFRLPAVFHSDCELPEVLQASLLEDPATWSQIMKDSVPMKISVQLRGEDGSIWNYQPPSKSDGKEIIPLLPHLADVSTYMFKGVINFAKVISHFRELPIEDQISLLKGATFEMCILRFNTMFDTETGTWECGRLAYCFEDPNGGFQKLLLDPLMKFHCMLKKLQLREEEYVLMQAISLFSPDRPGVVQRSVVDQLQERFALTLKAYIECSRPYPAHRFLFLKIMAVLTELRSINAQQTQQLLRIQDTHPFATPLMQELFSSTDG

On to `CCCCCCC(O)CCCCCCCCCCC(=O)O` (centres undefined), for which the Potency in [1] was 48.7 µM (active) and 15.4 µM (active). Besides, the Potency result in test [2], in test [3], in test [4], in [5], in [6] and in test [7] was “inactive” each time. Moreover, the Potency entry in [8], in [9], in [10], in test [11], in test [12] and in [13] was “inactive” throughout. Besides, the Potency entry in test [14] was “inactive”.

As for `O=C1OC2(c3ccc(O)cc3Oc3cc(O)ccc32)c2ccccc21`, the Potency result in [1], in test [2], in [3], in [7], in test [9] and in test [12] was “inactive” throughout. The Potency in test [4] was 536 nM (active) and 3.7 µM (active); in test [5] it was 155 nM (active) and 1.69 µM (active); in test [11], 21.7 µM (active) and inactive; in [16], 14.1 µM (active); in [13] it was 20 µM (active) and 4.9 µM (active); in test [14], 11.2 µM (active). In addition, in test [15], the max activation is 0.287% (inactive).

Consider `CCc1ccc(C(c2ccc(CC)cc2)C(Cl)Cl)cc1`, for which the Potency entry in test [1], in test [2], in test [3], in test [4], in [5] and in test [6] was “inactive” each time. Besides, the Potency entry in test [7], in [8], in test [9], in test [10] and in test [12] was “inactive” in each case. Moreover, the result in test [17] was inactive. The Potency is 6.43 µM (active) and 3.56 µM (active) in test [13]; 14.4 µM (active) and 12.6 µM (active) in [14].

In the case of `CCCCC(CC)COC(=O)CC(C(=O)OCC(CC)CCCC)S(=O)(=O)O` (centres undefined), the Potency in [1] was 29.5 µM (active); in [6] it was 70.8 µM (active) and 61.1 µM (active); in test [11], 5.88 µM (active) and 3.06 µM (active); in test [12] it was “inactive and 17.8 µM (active)”; in test [14], 15.3 µM (active) and 12.6 µM (active). Moreover, the Potency result in test [3], in test [4], in test [5], in test [7] and in test [9] was “inactive” each time. In [17], the result was inactive.

For the compound `COc1ccc(CCN(C)CCCC(C#N)(c2ccc(OC)c(OC)c2)C(C)C)cc1OC` (centres undefined), the Potency result in test [18], in test [1], in [3], in [4], in test [5] and in test [12] was “inactive” throughout. Also, the Potency result in [13] and in test [14] was “inactive” throughout.

As for `CC(C)C(=O)c1c(C(C)C)nn2ccccc12`, the Potency entry in test [1], in test [2], in test [3], in [4], in test [5] and in [6] was “inactive” throughout. In addition, the Potency entry in test [7], in [8], in [9], in test [12], in test [13] and in [14] was “inactive” each time. Further, in test [17], the result was inactive.

In the case of `CCN(CC)c1ccc2c(C)cc(=O)oc2c1`, the Potency entry in test [18], in [1], in test [2], in [3], in test [4] and in test [5] was “inactive” throughout. Besides, the Potency result in test [7], in [9], in test [12] and in [14] was “inactive” in each case. Also, in test [13], the Potency is 40.2 µM (active) and 31.7 µM (active).
